# Source: PubChem BioAssay (NCATS)
# Inconclusive results are not listed. Where a call stands in place of a potency, no number is given. Active and inactive are the calls of the source. Unless noted, calls follow the shape of the dose curve; as a rule, active = well fitted curve in the direction sought with a large enough effect; inconclusive = small, poorly fitted or top-dose-only effect, or another doubt; inactive = no such curve, though single readings can be large; an effect the other way counts as inactive or inconclusive.
# Legend:
# [1] = molecular target: ATP-dependent 6-phosphofructokinase (Trypanosoma brucei brucei) (UniProt O15648); test: qHTS Assay to Find Inhibitors of T. brucei phosphofructokinase: hit validation (AID 492961);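 also: luminescence reports ADP formed as PFK phosphorylates fructose-6-phosphate with ATP; series mostly up to about 51 µM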
# Outline: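 Compounds titrated; %activity normalized to 0x and 1x enzyme controls, curve-fitted. Readout: ADP-Glo luminescence after 45 min room-temperature reaction of 1.25 nM PFK, 0.1 mM ATP, 0.5 mM F6P, pH 8.0.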
# [2] = molecular target: D(1A) dopamine receptor (Homo sapiens) (UniProt P21728); test: HTS Assay for Allosteric Agonists of the Human D1 Dopamine Receptor: Primary Screen for Potentiators (AID 488982)
# Outline: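 Tetracycline-induced HEK293 Trex D1 cells with forced coupling to calcium, loaded with no-wash calcium dye; kinetic fluorescence read 180 s after compound addition for agonism, then a further 180 s after an EC20 dopamine challenge for potentiation.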
# [3] = molecular target: D(1A) dopamine receptor (Homo sapiens) (UniProt P21728); test: HTS Assay for Allosteric Agonists of the Human D1 Dopamine Receptor: Primary Screen for Antagonists (AID 488983);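 also: calcium flux response to an EC80 dopamine challenge measured with no-wash dye; nearly all actives have a fitted effect of over 65% in size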; also: potency is read from the fitted curve at half-maximal effect
# Outline: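 Calcium-flux read-out in inducible HEK293 T-REx cells expressing D1, dye-loaded 30–90 min at room temperature. Kinetic reads: 180 s after compound (agonist phase), then 180 s after an EC80 dopamine challenge.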
# [4] = Validation screen for small molecules that induce genotoxicity in human embryonic kidney (HEK293T) cells expressing luciferase-tagged ELG1 (AID 493106)
# Outline: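 ELG1-luciferase reporter readout (ONE-Glo, 30 min, room temperature) after 16 hr compound treatment at 37 °C of HEK293T cells at 2,000 per well. Rising luminescence flags genotoxic stress.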
# [5] = molecular target: ATPase family AAA domain-containing protein 5 (Homo sapiens) (UniProt Q96QE3); test: Validation screen for small molecules that inhibit ELG1-dependent DNA repair in human embryonic kidney (HEK293T) cells expressing luciferase-tagged ELG1 (AID 493107); also: nearly all actives have a fitted effect of over 70% in size; also: potency is read from the fitted curve at half-maximal effect
# Outline: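 Luciferase read-out, ONE-Glo, 30 min at room temperature, follows 16 h co-exposure at 37 C of compound and the DNA-damaging agent 5-fluorouridine. Cells: HEK293T with ELG1-luciferase fusion, 2,000 per well, DMSO as vehicle.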
# [6] = qHTS for Inhibitors of Cell Surface uPA Generation: Validation Assay (AID 493164);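 also: RAW 264.7 macrophage cells exposed to compound for 18 h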
# Outline: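 ATP-Lite luminescence read-out: ATP remains high when uPA activity-dependent LF translocation into the cytoplasm is blocked. RAW 264.7 cells, 18 h compound exposure at 37 C; 7-point titration, 2.45 nM to 38.3 uM final.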
# [7] = molecular target: Peptidyl-prolyl cis-trans isomerase NIMA-interacting 1 (Homo sapiens) (UniProt Q13526); test: qHTS Validation Assay to Find Inhibitors of Pin1 (AID 504536; active = well fitted inhibition curve with a large enough effect in the polarisation, with a control signal flat, not every such curve was filed as active; the % refers to the polarisation)
# Outline: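 Fluorescence polarization competition: compounds (titration) displace HiFluor-488-labeled Pin1-1b peptide from Pin1 (0.3 uM final) in pH 7.5 HEPES buffer with DTT, 10 min at room temperature; %Activity normalized to no-enzyme wells, curves fitted.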
# [8] = Nrf2 qHTS screen for inhibitors: Validation (AID 493153; active = well fitted inhibition curve with a large enough effect in the main read-out, with a control signal flat, not every such curve was filed as active; also: potency is read from the fitted curve at half-maximal effect); conditions: Potency: luciferase luminescence; viability change: measured here: cytotoxicity max response
# Outline: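 Concentration-response on A549 ARE_Fluc reporter cells exposed 18-24 h at 37 C, 5% CO2. Cytotoxicity read first by CellTiter-Fluor fluorescence (Ex 405/Em 525), then Nrf2 inhibition by BugLite luminescence after 15 min.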
# [9] = molecular target: Galactokinase (Homo sapiens) (UniProt P51570); test: qHTS Validation Assay for Inhibitors of Human Galactokinase (GALK) (AID 493189)
# Outline: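 5 nM GALK / 100 uM galactose / 35 uM ATP, 20 mM HEPES pH8.0, 5 mM MgCl2, 60 mM NaCl, 1 mM DTT, 0.01% BSA (final). RT 1 h; Kinase-Glo Plus luminescence.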
# [10] = Validation screen for small molecules that induce DNA re-replication in SW480 colon adenocarcinoma cells (AID 504364)
# Outline: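 Image-based DNA content read-out: Hoechst stain 40 min, total nuclear fluorescence intensity (ex 405 nm, em 500-530 nm) after 48 h compound exposure of 250 SW480 cells/well at 37 C, 5% CO2, versus DMSO vehicle.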
# Peptidyl-prolyl cis-trans isomerase NIMA-interacting 1 (Homo sapiens), sequence (Q13526 whole entry, looked up): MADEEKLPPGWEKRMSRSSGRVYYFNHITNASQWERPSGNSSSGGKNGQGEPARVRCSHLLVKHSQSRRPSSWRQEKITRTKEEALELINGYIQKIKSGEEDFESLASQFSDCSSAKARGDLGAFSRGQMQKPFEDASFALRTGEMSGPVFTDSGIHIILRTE
# Galactokinase (Homo sapiens), sequence (P51570 whole entry, looked up): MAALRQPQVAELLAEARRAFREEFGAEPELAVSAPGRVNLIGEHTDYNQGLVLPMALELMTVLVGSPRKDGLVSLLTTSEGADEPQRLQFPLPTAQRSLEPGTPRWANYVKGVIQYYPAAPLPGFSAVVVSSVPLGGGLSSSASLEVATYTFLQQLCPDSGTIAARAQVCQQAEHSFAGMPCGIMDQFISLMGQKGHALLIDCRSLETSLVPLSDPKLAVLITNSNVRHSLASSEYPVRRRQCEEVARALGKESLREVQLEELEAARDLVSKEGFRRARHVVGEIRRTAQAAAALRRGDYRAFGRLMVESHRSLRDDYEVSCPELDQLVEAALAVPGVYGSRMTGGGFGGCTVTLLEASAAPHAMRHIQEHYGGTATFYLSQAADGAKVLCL
# ATP-dependent 6-phosphofructokinase (Trypanosoma brucei brucei), sequence (O15648 whole entry, looked up): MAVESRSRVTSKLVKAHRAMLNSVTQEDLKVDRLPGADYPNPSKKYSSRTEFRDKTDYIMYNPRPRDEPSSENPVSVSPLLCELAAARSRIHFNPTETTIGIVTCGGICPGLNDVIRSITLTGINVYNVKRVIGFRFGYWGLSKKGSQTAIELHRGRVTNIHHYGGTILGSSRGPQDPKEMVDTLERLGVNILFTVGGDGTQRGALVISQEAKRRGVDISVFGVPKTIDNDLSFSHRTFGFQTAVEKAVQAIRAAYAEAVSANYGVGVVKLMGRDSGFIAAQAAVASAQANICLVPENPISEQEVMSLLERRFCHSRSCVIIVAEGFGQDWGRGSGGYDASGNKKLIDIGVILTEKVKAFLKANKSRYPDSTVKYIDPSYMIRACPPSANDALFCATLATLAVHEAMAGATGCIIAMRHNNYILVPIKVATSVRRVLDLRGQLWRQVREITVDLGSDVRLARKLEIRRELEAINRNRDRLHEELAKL
# ATPase family AAA domain-containing protein 5 (Homo sapiens), sequence (Q96QE3 whole entry, looked up, the tested form may be a part): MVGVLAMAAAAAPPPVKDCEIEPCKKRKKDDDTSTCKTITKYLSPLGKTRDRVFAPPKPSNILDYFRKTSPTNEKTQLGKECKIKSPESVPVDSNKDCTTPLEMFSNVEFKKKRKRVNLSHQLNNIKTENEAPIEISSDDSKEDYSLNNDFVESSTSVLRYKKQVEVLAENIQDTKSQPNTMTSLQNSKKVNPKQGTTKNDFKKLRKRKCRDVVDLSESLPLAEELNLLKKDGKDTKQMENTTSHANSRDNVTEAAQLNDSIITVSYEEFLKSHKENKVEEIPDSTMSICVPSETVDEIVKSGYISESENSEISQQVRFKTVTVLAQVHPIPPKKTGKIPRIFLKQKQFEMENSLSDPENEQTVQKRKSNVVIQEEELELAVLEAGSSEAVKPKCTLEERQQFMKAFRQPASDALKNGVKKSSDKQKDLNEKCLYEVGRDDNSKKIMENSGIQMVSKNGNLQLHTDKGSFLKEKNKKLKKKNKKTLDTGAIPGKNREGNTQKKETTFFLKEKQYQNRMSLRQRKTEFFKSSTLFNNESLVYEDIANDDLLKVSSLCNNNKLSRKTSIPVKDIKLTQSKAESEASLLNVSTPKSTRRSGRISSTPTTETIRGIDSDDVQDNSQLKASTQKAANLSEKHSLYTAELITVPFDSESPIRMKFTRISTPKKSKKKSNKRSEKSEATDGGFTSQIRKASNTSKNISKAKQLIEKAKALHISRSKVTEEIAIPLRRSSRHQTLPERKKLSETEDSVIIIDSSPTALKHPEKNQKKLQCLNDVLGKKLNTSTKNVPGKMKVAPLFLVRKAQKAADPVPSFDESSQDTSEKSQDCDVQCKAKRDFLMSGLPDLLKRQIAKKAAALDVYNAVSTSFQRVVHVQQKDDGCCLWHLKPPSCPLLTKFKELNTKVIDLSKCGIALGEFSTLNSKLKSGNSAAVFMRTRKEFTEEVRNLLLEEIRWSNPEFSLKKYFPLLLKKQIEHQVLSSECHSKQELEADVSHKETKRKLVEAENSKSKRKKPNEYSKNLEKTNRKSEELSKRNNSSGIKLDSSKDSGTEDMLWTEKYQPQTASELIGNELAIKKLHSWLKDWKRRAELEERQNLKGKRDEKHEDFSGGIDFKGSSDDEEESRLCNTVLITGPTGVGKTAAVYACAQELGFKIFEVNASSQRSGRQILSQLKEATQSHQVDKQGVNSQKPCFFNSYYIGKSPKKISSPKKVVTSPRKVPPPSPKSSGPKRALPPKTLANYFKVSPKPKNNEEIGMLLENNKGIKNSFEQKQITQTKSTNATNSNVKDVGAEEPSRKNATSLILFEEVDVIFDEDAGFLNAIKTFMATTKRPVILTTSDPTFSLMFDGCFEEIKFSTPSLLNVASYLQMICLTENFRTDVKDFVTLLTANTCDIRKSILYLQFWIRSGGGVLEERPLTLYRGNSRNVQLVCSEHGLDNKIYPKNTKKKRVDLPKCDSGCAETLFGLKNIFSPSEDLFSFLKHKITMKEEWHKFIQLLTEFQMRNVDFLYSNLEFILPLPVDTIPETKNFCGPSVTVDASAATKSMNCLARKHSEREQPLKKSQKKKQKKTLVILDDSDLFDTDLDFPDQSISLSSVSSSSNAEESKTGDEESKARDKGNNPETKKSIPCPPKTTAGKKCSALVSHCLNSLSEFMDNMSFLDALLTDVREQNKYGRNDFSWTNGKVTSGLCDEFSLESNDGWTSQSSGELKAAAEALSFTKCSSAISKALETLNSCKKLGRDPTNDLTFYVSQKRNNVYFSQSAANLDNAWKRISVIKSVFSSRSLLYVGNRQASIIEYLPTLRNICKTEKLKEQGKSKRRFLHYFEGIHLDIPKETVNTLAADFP
# D(1A) dopamine receptor (Homo sapiens), sequence (P21728 whole entry, looked up): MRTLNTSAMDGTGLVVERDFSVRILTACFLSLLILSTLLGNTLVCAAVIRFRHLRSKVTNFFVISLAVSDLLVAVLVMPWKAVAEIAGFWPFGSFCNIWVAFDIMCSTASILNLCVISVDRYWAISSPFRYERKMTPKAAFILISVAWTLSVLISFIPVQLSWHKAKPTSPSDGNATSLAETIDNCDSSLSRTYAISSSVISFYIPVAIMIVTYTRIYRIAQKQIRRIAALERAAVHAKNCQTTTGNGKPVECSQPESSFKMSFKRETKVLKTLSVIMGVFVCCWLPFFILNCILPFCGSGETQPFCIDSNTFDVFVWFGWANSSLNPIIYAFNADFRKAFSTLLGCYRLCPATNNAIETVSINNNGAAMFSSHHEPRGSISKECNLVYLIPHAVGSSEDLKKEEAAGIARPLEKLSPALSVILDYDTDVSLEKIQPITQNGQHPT
smiles,measurement,setting,value
CCCCCCCCCCCCCC[N+](C)(C)C,outcome,[1],inactive
N[C@@H](Cn1ccc(=O)c(O)c1)C(=O)O,outcome,[2],inactive
same,Potency,[3],inactive
same,outcome,[4],inactive
same,Potency,[5],inactive
same,outcome,[6],inactive
same,outcome,[7],inactive
Cc1nn(-c2ccccc2)c(C)c1/C=N/N1CCN(Cc2ccccc2)CC1,outcome,[2],inactive
same,Potency,[3],inactive
same,outcome,[4],inactive
same,Potency,[8],inactive
same,viability change,[8],-3.49%
same,outcome,[6],inactive
same,outcome,[7],inactive
CCCCCCCCCCCCCCCC[n+]1ccccc1,outcome,[1],inactive
O=C1NC(c2cccc([N+](=O)[O-])c2)=CCN1c1ccccc1O,outcome,[2],inactive
same,Potency,[3],inactive
same,outcome,[4],inactive
same,Potency,[5],inactive
same,Potency,[8],inactive
same,viability change,[8],-1.13%
same,outcome,[6],inactive
same,outcome,[9],inactive
same,outcome,[10],inactive
same,outcome,[7],inactive
C[C@]12CCC(=O)C=C1CC[C@@H]1[C@@H]2[C@@H](O)C[C@@]2(C)[C@H]1CC[C@]2(O)C(=O)COC(=O)CCC(=O)O,outcome,[9],inactive
same,outcome,[10],inactive
CC(C)N(CCC(=O)c1ccc2ccccc2c1)Cc1ccccc1,outcome,[2],inactive
same,outcome,[4],inactive
same,Potency,[8],inactive
same,viability change,[8],-0.356%
same,outcome,[6],inactive
same,outcome,[9],inactive
same,outcome,[10],inactive
same,outcome,[7],inactive
CN1CCC(Nc2ncc3ncnc(Nc4ccc(F)c(Cl)c4)c3n2)CC1,outcome,[1],inactive
Nc1ncnc2nc[nH]c12,outcome,[1],inactive
Nc1c2ccccc2nc2ccccc12,outcome,[1],inactive
Nc1ccc2cc3ccc(N)cc3nc2c1,outcome,[1],inactive
NC(N)=NCCCCN=C(N)N,outcome,[2],inactive
same,Potency,[3],inactive
same,outcome,[4],inactive
same,Potency,[5],inactive
same,Potency,[8],inactive
same,viability change,[8],2.98%
same,outcome,[6],inactive
same,outcome,[9],inactive
same,outcome,[10],inactive
same,outcome,[7],inactive
O=[N+]([O-])c1ccc(O)c2ncccc12,outcome,[1],inactive
O=C1NC(=O)/C(=C/c2ccc3c(c2)OC(F)(F)O3)S1,outcome,[2],inactive
same,Potency,[3],inactive
same,Potency,[8],inactive
same,viability change,[8],-9.96%
same,outcome,[6],inactive
same,outcome,[7],inactive
C[N+](C)(C)CCO,outcome,[2],inactive
same,Potency,[3],inactive
same,outcome,[4],inactive
same,Potency,[5],inactive
same,Potency,[8],inactive
same,viability change,[8],-3.89%
same,outcome,[6],inactive
same,outcome,[9],inactive
same,outcome,[10],inactive
same,outcome,[7],inactive
CC(NCCC(c1ccccc1)c1ccccc1)c1ccccc1 (configuration not stated),outcome,[1],inactive
O=S(=O)(O)c1ccc2nc(-c3ccccc3)[nH]c2c1,outcome,[1],inactive
Brc1ccc([C@H]2CN3CCSC3=N2)cc1,outcome,[2],inactive
same,Potency,[3],inactive
same,outcome,[4],inactive
same,Potency,[5],inactive
same,Potency,[8],inactive
same,viability change,[8],-0.405%
same,outcome,[6],inactive
same,outcome,[9],inactive
same,outcome,[10],inactive
CN(C)c1cc2c(Nc3ccc4c(cnn4Cc4ccccc4)c3)ncnc2cn1,outcome,[2],inactive
same,Potency,[3],inactive
same,outcome,[4],inactive
same,outcome,[6],inactive
same,outcome,[9],inactive
same,outcome,[7],inactive
COC(=O)C1=CO[C@@H](O)[C@@H]2C(CO)=CC[C@H]12,outcome,[2],inactive
same,Potency,[3],inactive
same,outcome,[4],inactive
same,Potency,[5],inactive
same,Potency,[8],inactive
same,viability change,[8],-6.84%
same,outcome,[6],inactive
same,outcome,[7],inactive
Nc1ncnc2n[nH]c(Nc3ccc(F)cc3)c12,outcome,[2],inactive
same,Potency,[3],inactive
same,outcome,[4],inactive
same,outcome,[6],inactive
same,outcome,[7],inactive
COc1cccc2c1[C@@H]1CN(CCCCn3c(=O)[nH]c4c(sc5ncc(-c6ccccc6)nc54)c3=O)C[C@@H]1CO2,outcome,[2],inactive
same,Potency,[3],inactive
same,outcome,[4],inactive
same,Potency,[5],23.1 µM (active)
same,outcome,[6],inactive
same,outcome,[9],inactive
same,outcome,[10],inactive
same,outcome,[7],inactive
CCN(CC)CCNC(=O)c1ccc(NS(C)(=O)=O)cc1,outcome,[2],inactive
same,Potency,[3],inactive
same,outcome,[4],inactive
same,Potency,[5],inactive
same,Potency,[8],inactive
same,viability change,[8],5.75%
same,outcome,[6],inactive
same,outcome,[7],inactive
Clc1ccc2c(c1)N=C(N1CCNCC1)c1ccccc1N2,Potency,[3],0.562 µM (active)
same,outcome,[4],inactive
same,Potency,[5],inactive
same,Potency,[8],inactive
same,viability change,[8],1.81%
same,outcome,[6],inactive
same,outcome,[7],inactive
O=[N+]([O-])c1ccc(-c2nc(-c3ccc(F)cc3)c(-c3ccncc3)[nH]2)cc1,Potency,[3],inactive
same,outcome,[4],inactive
same,Potency,[8],16.4 µM (active)
same,viability change,[8],-1.66%
same,outcome,[6],inactive
same,outcome,[9],inactive
same,outcome,[10],inactive
O=C(Nc1ccc(Cl)cc1)Nc1ccc(Cl)c(Cl)c1,outcome,[1],inactive
Cn1cnc2c(NCc3ccccc3)nc(NCCO)nc21,outcome,[2],inactive
same,Potency,[3],inactive
same,outcome,[4],inactive
same,Potency,[5],inactive
same,Potency,[8],inactive
same,viability change,[8],8.36%
same,outcome,[6],inactive
same,outcome,[9],inactive
same,outcome,[10],inactive
same,outcome,[7],inactive
COc1ccccc1N1CCN(CCN2C(=O)CC3(CCCC3)CC2=O)CC1,outcome,[2],inactive
same,Potency,[3],inactive
same,outcome,[4],inactive
same,Potency,[5],inactive
same,Potency,[8],inactive
same,viability change,[8],9.42%
same,outcome,[6],inactive
same,outcome,[9],inactive
same,outcome,[10],inactive
same,outcome,[7],inactive
